# Counter-ions that a name gives are not always drawn.
# System: Saccharomyces cerevisiae BY4741 SeMeCo community
# Test: z-score of subpopulation abundance vs DMSO median, subpopulation auxotrophic for HLM; higher = larger share of this subpopulation than in DMSO controls
# Settings: 10 µM; 24 h; SM minimal medium; subpopulation (auxotrophy): HLM
# Experimental: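 Fluorescent four-plasmid SeMeCo (self-establishing metabolically cooperating S. cerevisiae BY4741 community; plasmids pH-mRuby2, pL-mWasabi, pU-eCFP, pM-TagRFP657) was grown 24 h in minimal SM medium with each Selleck FDA-approved drug at 10 µM in 384-well plates. Cells were fixed and imaged by high-content confocal microscopy. For each auxotrophic subpopulation (and the prototroph), a z-score gives the deviation from the DMSO vehicle-control population median.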
row,Structure (SMILES),z-score of subpopulation abundance
1,Cc1onc(-c2c(Cl)cccc2Cl)c1C(=O)N[C@@H]1C(=O)N2[C@@H]1SC(C)(C)[C@@H]2C(=O)O [Dicloxacillin Sodium],-0.56
2,O=C(c1ccc(OCCN2CCCCC2)cc1)c1c(-c2ccc(O)cc2)sc2cc(O)ccc12 [Raloxifene],0.78
3,CC[C@H]1OC(=O)[C@H](C)[C@@H](O[C@H]2C[C@@](C)(OC)[C@@H](O)[C@H](C)O2)[C@H](C)[C@@H](O[C@@H]2O[C@H](C)C[C@H](N(C)C)[C@H]2O)[C@](C)(O)C[C@@H](C)CN[C@H](C)[C@@H](O)[C@]1(C)O [Azathramycin],-0.79
4,CCc1c(C)[nH]c2c1C(=O)C(CN1CCOCC1)CC2 (stereo not given) [Molindone hydrochloride],-0.03
5,Cc1cccc(C)c1NC(=O)C1CCCCN1C (stereo not given) [Mepivacaine HCl],0.13
6,CC(C)NC(=N)NC(=N)Nc1ccc(Cl)cc1 [Proguanil],-0.27
7,CCCSc1ccc2[nH]c(NC(=O)OC)nc2c1 [Albendazole],0.74
8,CCN1CCCC1CNC(=O)c1cc(S(=O)(=O)CC)c(N)cc1OC (stereo not given) [Amisulpride],-0.87
9,COc1ccc([C@@H]2Sc3ccccc3N(CCN(C)C)C(=O)[C@@H]2OC(C)=O)cc1 [Diltiazem HCl],-0.37
10,CC(C)(C)CC(C)(C)c1ccc(OCCOCC[N+](C)(C)Cc2ccccc2)cc1 [Benzethonium Chloride],-0.12
11,Cc1cc2c(s1)Nc1ccccc1N=C2N1CCN(C)CC1 [Olanzapine],-0.05
12,CCCN[C@H]1CCc2nc(N)sc2C1 [Pramipexole dihydrochloride],-0.79
13,Cc1ccc(Nc2c(F)cccc2Cl)c(CC(=O)O)c1 [Lumiracoxib],3.33
14,CCCN(CCc1cccs1)[C@H]1CCc2c(O)cccc2C1 [Rotigotine],-0.19
15,COc1cc2c(cc1OC)C(=O)C(CC1CCN(Cc3ccccc3)CC1)C2 (stereo not given) [Donepezil HCl],0.49
16,N=C(N)NS(=O)(=O)c1ccc(N)cc1 [Sulfaguanidine],-1.22
17,CC(=O)N1CCN(c2ccc(OCC3COC(Cn4ccnc4)(c4ccc(Cl)cc4Cl)O3)cc2)CC1 (stereo not given) [Ketoconazole],-0.67
18,CCn1cc(C(=O)O)c(=O)c2cc(F)c(N3CCNC(C)C3)c(F)c21 (stereo not given) [Lomefloxacin HCl],0.25
19,CCCCOc1ccc(CC(=O)NO)cc1 [Bufexamac],-1.19
20,C[C@]12CC[C@@H]3c4ccc(O)cc4CC[C@H]3[C@@H]1CCC2=O [Estrone],-0.39

row,Structure (SMILES),z-score of subpopulation abundance
1,Clc1ccc(COC(Cn2ccnc2)c2ccc(Cl)cc2Cl)cc1 (stereo not given) [Econazole nitrate],10.7
2,OCc1ccccc1O[C@@H]1O[C@H](CO)[C@@H](O)[C@H](O)[C@H]1O [Salicin],-0.5
3,Nc1nc(N)nc(-c2cc(Cl)ccc2Cl)n1 [Irsogladine],-0.41
4,CCC(=O)NS(=O)(=O)c1ccc(-c2c(-c3ccccc3)noc2C)cc1 [Parecoxib],0.22
5,CCN(CC)CCOc1ccc2c(c1)C(=O)c1cc(OCCN(CC)CC)ccc1-2 [Tilorone dihydrochloride],0.21
6,CN(C)CCOc1ccc(/C(=C(/CCCl)c2ccccc2)c2ccccc2)cc1 [Toremifene Citrate],1.44
7,O=C1CCc2cc(OCCCCc3nnnn3C3CCCCC3)ccc2N1 [Cilostazol],-0.55
8,O=C(N[C@H](CO)[C@H](O)c1ccc([N+](=O)[O-])cc1)C(Cl)Cl [Chloramphenicol],0.01
9,Cc1cccc(N(C)C(=S)Oc2ccc3ccccc3c2)c1 [Tolnaftate],-0.75
10,O=C(c1ccc(F)cc1)C1CCN(CCn2c(=O)[nH]c3ccccc3c2=O)CC1 [Ketanserin],-0.05
11,C=C[C@]1(C)C[C@@H](OC(=O)CS[C@@H]2C[C@H]3CC[C@@H](C2)N3C)[C@]2(C)[C@H](C)CC[C@]3(CCC(=O)[C@H]32)[C@@H](C)[C@@H]1O [Retapamulin],-0.52
12,NC[C@H]1O[C@H](O[C@H]2[C@H](O)[C@@H](O[C@H]3O[C@H](CO)[C@@H](O)[C@H](N)[C@H]3O)[C@H](N)C[C@@H]2N)[C@H](N)C[C@@H]1O [Tobramycin],-1.18
13,COC(=O)C1=C(C)NC(C)=C(C(=O)OCC(C)C)C1c1ccccc1[N+](=O)[O-] (stereo not given) [Nisoldipine],0.45
14,CC(=O)[C@@]1(O)CC[C@H]2[C@@H]3C[C@H](C)C4=CC(=O)CC[C@]4(C)[C@H]3CC[C@@]21C [Medroxyprogesterone],0.49
15,COc1c(N2C[C@@H]3CCCN[C@@H]3C2)c(F)cc2c(=O)c(C(=O)O)cn(C3CC3)c12 [Moxifloxacin HCl],0.72
16,CC1(C)S[C@@H]2[C@H](NC(=O)[C@H](N)c3ccccc3)C(=O)N2[C@H]1C(=O)O [Ampicillin Trihydrate],0.52
17,CCN(CC)C(=O)[C@@]1(c2ccccc2)C[C@H]1CN [Levomilnacipran Hydrochloride],-1.07
18,CO/N=C(\C(=O)N[C@@H]1C(=O)N2C(C(=O)O)=C(CSC(=O)c3ccco3)CS[C@H]12)c1csc(N)n1 [Ceftiofur HCl],0.11
19,Clc1ccc(COC(Cn2ccnc2)c2ccc(Cl)cc2Cl)c(Cl)c1 (stereo not given) [Miconazole Nitrate],19.4
20,CCCCN1CCCC[C@H]1C(=O)Nc1c(C)cccc1C [Levobupivacaine HCl],-0.93
